Bioassay records as filed in PubChem BioAssay.
An excerpt weighted towards active compounds, which were near 3% of everything screened.
SENP8 block-1: SENP8 protease inhibitors, primary screen, biochemical, luminescence; hit rate 1.2% among 330,000; AID 2540, 2010; Sentrin-specific protease 8 (Homo sapiens), Q96LD8; purified SENP8, Z-RLRGG-aminoluciferin cleavage; inhibition, % at 10 µM; in the data active = inhibition above about 50%
PPC-1+TRAIL kill: compounds killing PPC-1 cancer cells with TRAIL present, primary screen, TRAIL potentiator project, ATPLite luminescence, uHTS | PPC-1 cells + TRAIL, ATPLite viability luminescence | cell killing (% activity), % at 4 µM or 5 µM | hit rate 0.41% among 220,000 | AID 1443, 2008;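 active = cell killing above 50% in the first pass at 4 µM, then a duplicate retest at 5 µM averaging 50% or more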
SENP7 inh: SENP7 protease inhibitors, primary screen, biochemical, luminescence, uHTS | inhibition, % at 5 µM | recombinant SENP7, Z-RLRGG-aminoluciferin luminescence, 40 min | Sentrin-specific protease 7 (Homo sapiens), Q9BQF6 | AID 434973, 2010 | hit rate 1.5% among 330,000;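 active = inhibition above about 50% at the single test dose, limit read from the data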
SENP8 block-2: human SENP8 protease inhibitors, primary screen, biochemical, fluorescence, Nedd8 protein substrate, uHTS; recombinant SENP8; Sentrin-specific protease 8 (Homo sapiens), Q96LD8; inhibition, % at 20 µM; hit rate 0.64% among 360,000; in the data active = inhibition mostly above about 40%, no sharp cut-off; inactive = mostly below about 27%
C8 TRAIL sens: viability loss with TRAIL in NB7+C8 cells, primary screen, TRAIL sensitizer project, cell-based, ATPlite luminescence; AID 624354, 2012; inhibition (viability loss, TRAIL sensitization), % at 10 µM; hit rate 1% among 360,000;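 active = compounds causing at least 50% loss of cell viability in the single-dose screen, relative to plate controls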
SENP6 block: SENP6 protease inhibitors, primary screen, biochemical, luminescence, uHTS; Sentrin-specific protease 6 (Homo sapiens), Q9GZR1; Recombinant SENP6 catalytic domain, aminoluciferin luminescence; inhibition, % at 10 µM; hit rate 1.8% among 330,000;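 active = inhibition above about 50% at the single tested dose, limit read from the data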
Target sequence (Q9GZR1 628-1112 limits assumed): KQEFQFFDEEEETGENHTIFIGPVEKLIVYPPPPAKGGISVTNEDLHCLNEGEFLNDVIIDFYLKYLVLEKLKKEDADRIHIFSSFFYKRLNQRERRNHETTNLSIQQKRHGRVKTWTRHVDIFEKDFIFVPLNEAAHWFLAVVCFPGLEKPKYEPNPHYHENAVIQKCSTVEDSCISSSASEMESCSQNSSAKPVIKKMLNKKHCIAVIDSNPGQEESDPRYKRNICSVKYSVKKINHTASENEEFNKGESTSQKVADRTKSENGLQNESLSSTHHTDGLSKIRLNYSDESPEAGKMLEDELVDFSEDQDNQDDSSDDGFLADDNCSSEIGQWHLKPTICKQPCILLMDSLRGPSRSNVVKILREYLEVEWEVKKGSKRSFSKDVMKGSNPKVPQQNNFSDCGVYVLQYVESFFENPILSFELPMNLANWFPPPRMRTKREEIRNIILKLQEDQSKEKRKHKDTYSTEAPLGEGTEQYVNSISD
PPC-1 tox: cytotoxicity in PPC-1 cells, confirmation, cytotoxicity control for TRAIL apoptosis potentiator project, cell-based, ATP content luminescence; shares compounds with PPC-1+TRAIL kill; hit rate 50% among 1,200; AID 1447, 2008; PPC-1 viability, ATPlite luminescence, overnight; cytotoxicity, % at 5 µM;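 active = reconfirmed compounds whose average cytotoxicity reaches 50% or more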
SENP8 conf: SENP8 protease inhibitors, retest, confirmation, biochemical, luminescence, single concentration; shares compounds with SENP7 inh; Recombinant SENP8, Z-RLRGG-aminoluciferin luminescence, 60 min; inhibition, % at 12.5 µM; hit rate 40% among 6,200; AID 488912, 2010;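 active = mean inhibition across replicates above about 50%, limit read from the data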
SENP6 confirm: SENP6 protease inhibitors, confirmation, biochemical, luminescence, single concentration | shares compounds with SENP7 inh | recombinant SENP6, Z-RLRGG-aminoluciferin luminescence | inhibition, % at 12.5 µM | hit rate 58% among 6,200 | AID 488915, 2010
SENP7 confirm: SENP7 protease inhibitors, retest, confirmation, biochemical, luminescence, single concentration; shares compounds with SENP7 inh; recombinant SENP7, Z-RLRGG-aminoluciferin luminescence, 40 min; inhibition, % at 12.5 µM; hit rate 69% among 6,200; AID 488917, 2010
Casp3 select: caspase-3 protease inhibitors, confirmation, selectivity assay for SENP inhibitor project, biochemical, single concentration. shares compounds with SENP7 inh. purified caspase-3, Z-DEVD-aminoluciferin luminescence, 60 min. inhibition, % at 12.5 µM. hit rate 60% among 6,200;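 active = mean inhibition above about 50%, limit read from the data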
Target sequence (P42574 28-227 limits assumed): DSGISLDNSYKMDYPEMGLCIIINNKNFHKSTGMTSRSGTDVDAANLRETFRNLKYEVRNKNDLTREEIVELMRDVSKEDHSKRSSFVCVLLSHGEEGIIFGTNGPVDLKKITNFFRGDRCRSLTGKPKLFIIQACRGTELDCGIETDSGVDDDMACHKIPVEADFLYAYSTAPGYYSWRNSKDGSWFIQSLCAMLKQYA
Luc interf: interferes with luciferase luminescence in SENP counter-screen; hit rate 39% among 6,200; inhibition, % at 12.5 µM; shares compounds with SENP7 inh; Pre-incubated SENP8/Z-RLRGG-aminoluciferin, luciferase luminescence interference;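 active = mean inhibition above about 50% when retested at one dose, limit read from the data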
Of the large screens only hits and unclear results are named; the others gave an inactive call (follow-up assays come after a bar, where shown).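 Rule for the calls, unless noted: active = mean inhibition above about 50% in the one-dose retest (limit read from the data); inactive = the rest.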

N#C/C(=C\c1ccc(-c2nc3ccccc3s2)o1)C(N)=O	none
CNC(=S)N/N=C(\C)c1ccc(N2CCOCC2)cc1	none (no result: SENP8 block-1, SENP7 inh, SENP6 block) | PPC-1 tox inactive
c1c2c(cc3sc(N4CCOCC4)nc13)OCCO2	SENP8 block-1 88.9, PPC-1+TRAIL kill 63.4, SENP7 inh 93.6, C8 TRAIL sens 78.0, SENP6 block 94.1 | PPC-1 tox 60.5 | SENP8 conf 89.0 | SENP6 confirm 92.7 | SENP7 confirm 100.2 | Casp3 select 96.2 | Luc interf 57.3
Clc1ccccc1/C=C/c1nc(-c2ccccn2)no1	SENP8 block-1 95, PPC-1+TRAIL kill 71, SENP7 inh 100, C8 TRAIL sens 69, SENP6 block 96 | PPC-1 tox 67 | SENP8 conf 99 | SENP6 confirm 100 | SENP7 confirm 103 | Casp3 select 98 | Luc interf 74
CCOc1ccc(NS(=O)(=O)c2cc(C(=O)NCCN3CCOCC3)ccc2C)cc1	none (no result: PPC-1+TRAIL kill)
CCCCN1C(=O)C(NC(C)=O)c2cc(Br)ccc21 (stereo unspecified)	none | PPC-1 tox inactive
Cc1ccc(-c2nnc(SCC(=O)Nc3ccccc3F)o2)cc1	PPC-1+TRAIL kill 76, C8 TRAIL sens 72 | PPC-1 tox 70
Cc1ccc(OCc2nc(-c3ccccn3)no2)c(Br)c1	SENP8 block-1 90.0, SENP7 inh 96.2, C8 TRAIL sens 59.0, SENP6 block 81.9 | PPC-1 tox inactive | SENP8 conf inactive | SENP6 confirm 96.0 | SENP7 confirm 101.9 | Casp3 select 91.2 | Luc interf 93.0
Cc1c(Cl)ccc2c(C(N)=O)cc(-c3ccccn3)nc12	none
CC1CC(C)CN(C(=O)CCNC(=O)Cn2ccc3ccccc3c2=O)C1 (stereo unspecified)	none (no result: PPC-1+TRAIL kill)
CCn1c(C(=O)N2CCc3ccccc3C2)cc2oc3ccccc3c21	none | PPC-1 tox inactive
CCn1c(C)cc(/C=C2/SC(=O)N(C(C)C(=O)OC)C2=O)c1C (stereo unspecified)	none
COCCN(C(=O)c1cc(OC)c(OC)c(OC)c1)c1c(N)n(Cc2ccccc2)c(=O)[nH]c1=O	none | PPC-1 tox inactive
Cc1cc(C(=O)COC(=O)c2cccn2C)c(C)n1Cc1ccco1	SENP8 block-1 63.5, SENP7 inh 66.9, C8 TRAIL sens 62.6, SENP6 block 66.9 | PPC-1 tox inactive | SENP8 conf 80.9 | SENP6 confirm 80.4 | SENP7 confirm 94.1 | Casp3 select 68.4 | Luc interf inactive
COc1ccc(CN(CC(=O)NC(C)C)C(=O)CCC(=O)Nc2nccs2)cc1	none (no result: PPC-1+TRAIL kill)
N/C(=N\OC(=O)c1ccccc1Cl)c1ccccn1	SENP8 block-1 93, PPC-1+TRAIL kill 66, SENP7 inh 100, C8 TRAIL sens 79, SENP6 block 96 | PPC-1 tox 70 | SENP8 conf 97 | SENP6 confirm 98 | SENP7 confirm 102 | Casp3 select 98 | Luc interf 97
O=C(c1ccc(-c2nc3ccccc3s2)s1)N1CCOCC1	SENP8 block-1 93.6, PPC-1+TRAIL kill 88.1, SENP7 inh 96.0, SENP6 block 96.9 (no result: SENP8 block-2, C8 TRAIL sens) | PPC-1 tox 88.1 | SENP8 conf 90.7 | SENP6 confirm 97.0 | SENP7 confirm 101.1 | Casp3 select 96.3 | Luc interf 68.8
Cc1ccccc1CS(=O)(=O)CCC(=O)NCc1ccc(F)cc1Cl	none (no result: PPC-1+TRAIL kill)
Cc1cc(C)c2c(N)c(C(=O)Nc3nccs3)sc2n1	PPC-1+TRAIL kill 81.7, C8 TRAIL sens 81.3 | PPC-1 tox 80.8
CCCNC(=O)N1C[C@H](O)COC[C@@H]2O[C@@H](CC(=O)NCCCN3CCOCC3)CC[C@H]21	none (no result: SENP8 block-1, PPC-1+TRAIL kill, SENP7 inh, SENP6 block)
O=C1C(Cl)=C(Nc2ccc(O)cc2)C(=O)c2ccccc21	SENP8 block-2 41.1, C8 TRAIL sens 89.0 | PPC-1 tox inactive
CCCn1c(NC(=O)C2CCN(S(=O)(=O)c3cccs3)CC2)nc2ccccc21	none | PPC-1 tox inactive
Cc1ccccc1NC(=O)c1cnc2ccccn2c1=O	PPC-1+TRAIL kill 58.9, SENP7 inh 74.5, C8 TRAIL sens 68.0, SENP6 block 57.5 | PPC-1 tox 60.9 | SENP8 conf 55.0 | SENP6 confirm 61.0 | SENP7 confirm 51.8 | Casp3 select 75.3 | Luc interf inactive
COc1ccc(-c2nnc(-c3ccc(N(C)C)cc3)o2)cc1	none
CCOC(=O)CN1C(=O)CC(c2ccc([N+](=O)[O-])cc2)C1=O (stereo unspecified)	none (no result: PPC-1+TRAIL kill)
O=C(Nc1cccc(-c2ccc(N3CCOCC3)nn2)c1)c1ccccc1	none (no result: PPC-1+TRAIL kill)
O=C(NC(=O)c1ccccc1O)c1ccc2c(c1)CCO2	SENP8 block-1 51.0, PPC-1+TRAIL kill 68.7, C8 TRAIL sens 74.4, SENP6 block 65.0 | PPC-1 tox 67.6
Cc1cccc(-c2cnn(-c3cccc([N+](=O)[O-])c3)c2N)c1	none
Cc1nn(-c2ccccc2)c(C)c1/C=N\N1CCN(c2ccc(Cl)cc2)CC1	none | PPC-1 tox inactive
CN(Cc1ccccc1)C(=O)Cn1nnc(-c2ccccc2)c1COc1ccccc1	none (no result: SENP8 block-1, PPC-1+TRAIL kill, SENP7 inh, SENP6 block)
Nc1nc(Nc2cccc(F)c2)nc2ccccc12	SENP8 block-1 88, SENP7 inh 90, SENP6 block 96 | PPC-1 tox inactive | SENP8 conf 96 | SENP6 confirm 96 | SENP7 confirm 102 | Casp3 select 91 | Luc interf 96
Cn1c(CNc2ccc(Cl)cc2)nc2ccccc21	none
COc1ccc2cc(-c3cc(C(=O)O)c4ccccc4n3)ccc2c1	SENP8 block-1 54.1, PPC-1+TRAIL kill 96.0, SENP7 inh 62.5, C8 TRAIL sens 94.8, SENP6 block 82.7 | PPC-1 tox 96.1 | SENP8 conf 73.1 | SENP6 confirm 72.3 | SENP7 confirm 87.8 | Casp3 select 81.4 | Luc interf inactive
COc1ccc(-c2cc(-c3cc(OC)ccc3O)[nH]n2)cc1	none
